In PubChem BioAssay (NCATS):
Inconclusive results are not listed. The source made the active and inactive calls. Calls follow the shape of the dose curve; as a rule, active = well fitted curve in the direction sought with a large enough effect; inconclusive = small, poorly fitted or top-dose-only effect, or another doubt; inactive = no such curve, though single readings can be large; an effect the other way counts as inactive or inconclusive.

Key:
[1] = Quantitative High-Throughput drug screen in 47 multiple myeloma cell lines against the NCATS MIPE library collection: OPM1_PLB cell viability assay (AID 1918989); also: nearly all actives have a fitted effect of over 40% in size; also: potency is read from the fitted curve at half-maximal effect
Procedure, shortened: (§1)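 Viability after 48 h drug exposure was measured as ATP-dependent luminescence. Cells, 500 per well, sat at 37 °C under 5% CO2; DMSO wells set 100%, media-only wells 0%.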

[2] = Quantitative High-Throughput drug screen in 47 multiple myeloma cell lines against the NCATS MIPE library collection: SKMM1_PLB cell viability assay (AID 1919863); details: SKMM1 myeloma viability, CellTiter-Glo ATP, 48 h; viability: hits give low values; also: nearly all actives have a fitted effect of over 35% in size; also: potency is read from the fitted curve at half-maximal effect
Procedure, shortened: as §1

[3] = Quantitative High-Throughput drug screen in 47 multiple myeloma cell lines against the NCATS MIPE library collection: XG6_PLB cell viability assay (AID 1919865); also: nearly all actives have a fitted effect of over 40% in size; also: potency is read from the fitted curve at half-maximal effect
Procedure, shortened: as §1

[4] = Quantitative High-Throughput drug screen in 47 multiple myeloma cell lines against the NCATS MIPE library collection: VP6_DJ cell viability assay (AID 1919867); also: potency is read from the fitted curve at half-maximal effect; nearly all actives have a fitted effect of over 40% in size
Procedure, shortened: as §1

[5] = Quantitative High-Throughput drug screen in 47 multiple myeloma cell lines against the NCATS MIPE library collection: XG1_PLB cell viability assay (AID 1919866); also: nearly all actives have a fitted effect of over 35% in size; also: potency is read from the fitted curve at half-maximal effect
Procedure, shortened: as §1

[6] = Quantitative High-Throughput drug screen in 47 multiple myeloma cell lines against the NCATS MIPE library collection: PE2_PLB cell viability assay (AID 1919869); also: nearly all actives have a fitted effect of over 35% in size; also: potency is read from the fitted curve at half-maximal effect
Procedure, shortened: as §1

[7] = Quantitative High-Throughput drug screen in 47 multiple myeloma cell lines against the NCATS MIPE library collection: PCM6_Riken cell viability assay (AID 1919870); also: nearly all actives have a fitted effect of over 30% in size; also: potency is read from the fitted curve at half-maximal effect
Procedure, shortened: as §1

[8] = Quantitative High-Throughput drug screen in 47 multiple myeloma cell lines against the NCATS MIPE library collection: RPMI8226_ATCC cell viability assay (AID 1919871); also: nearly all actives have a fitted effect of over 30% in size; also: potency is read from the fitted curve at half-maximal effect
Procedure, shortened: as §1

[9] = Quantitative High-Throughput drug screen in 47 multiple myeloma cell lines against the NCATS MIPE library collection: OPM2_DSMZ cell viability assay (AID 1919872); also: nearly all actives have a fitted effect of over 30% in size; also: potency is read from the fitted curve at half-maximal effect
Procedure, shortened: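 Myeloma cell lines, 500 cells per well, exposed to MIPE 4.0 library compounds for 48 h at 37C, 5% CO2. Viability from ATP by CellTiter-Glo luminescence; normalised to DMSO (100%) and media-only (0%) wells.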

[10] = Quantitative High-Throughput drug screen in 47 multiple myeloma cell lines against the NCATS MIPE library collection: KMS11_JCRBsus cell viability assay (AID 1919873); also: nearly all actives have a fitted effect of over 50% in size; also: potency is read from the fitted curve at half-maximal effect
Procedure, shortened: as §1

[11] = Quantitative High-Throughput drug screen in 47 multiple myeloma cell lines against the NCATS MIPE library collection: KMS28BM_JCRB cell viability assay (AID 1919874); also: nearly all actives have a fitted effect of over 35% in size; also: potency is read from the fitted curve at half-maximal effect
Procedure, shortened: as §1

[12] = target: Cytochrome P450 3A4 (Homo sapiens) (UniProt P08684); assay: qHTS for inhibitors of CYP3A4 against the NCATS DSHEA and TCM libraries (AID 1919971);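 also: % is scaled to controls: 0 for no effect and ±100 for the full control effect; inhibition lowers luminescence from luciferin made by CYP3A4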
Sequence of Cytochrome P450 3A4 (Homo sapiens) (P08684 whole entry, looked up): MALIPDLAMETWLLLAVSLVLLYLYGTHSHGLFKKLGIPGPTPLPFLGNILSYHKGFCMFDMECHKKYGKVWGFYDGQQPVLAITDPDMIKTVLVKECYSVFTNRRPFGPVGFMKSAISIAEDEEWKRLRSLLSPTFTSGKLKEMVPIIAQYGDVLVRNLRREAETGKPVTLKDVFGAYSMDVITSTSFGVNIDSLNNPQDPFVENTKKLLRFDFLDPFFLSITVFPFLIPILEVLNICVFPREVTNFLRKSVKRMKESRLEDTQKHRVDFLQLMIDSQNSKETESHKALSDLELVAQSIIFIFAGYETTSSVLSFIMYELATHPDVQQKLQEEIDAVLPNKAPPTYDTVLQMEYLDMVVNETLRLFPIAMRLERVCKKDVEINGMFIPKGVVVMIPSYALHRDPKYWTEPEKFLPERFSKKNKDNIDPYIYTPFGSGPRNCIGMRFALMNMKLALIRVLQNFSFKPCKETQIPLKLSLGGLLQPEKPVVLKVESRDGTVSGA
Procedure, shortened: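 Luminescent P450-Glo readout. Enzyme plus pro-luciferin substrate in manufacturer buffer (typically 100 mM KPO4); 15 min RT preincubation; 1x NADPH regenerating system, 30-45 min RT in the dark; detection reagent 30 min.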

[13] = target: Cytochrome P450 2D6 (Homo sapiens) (UniProt P10635); assay: qHTS for inhibitors of CYP2D6 against the NCATS DSHEA and TCM libraries (AID 1919972); also: % is scaled to controls: 0 for no effect and ±100 for the full control effect
Sequence of Cytochrome P450 2D6 (Homo sapiens) (P10635 whole entry, looked up): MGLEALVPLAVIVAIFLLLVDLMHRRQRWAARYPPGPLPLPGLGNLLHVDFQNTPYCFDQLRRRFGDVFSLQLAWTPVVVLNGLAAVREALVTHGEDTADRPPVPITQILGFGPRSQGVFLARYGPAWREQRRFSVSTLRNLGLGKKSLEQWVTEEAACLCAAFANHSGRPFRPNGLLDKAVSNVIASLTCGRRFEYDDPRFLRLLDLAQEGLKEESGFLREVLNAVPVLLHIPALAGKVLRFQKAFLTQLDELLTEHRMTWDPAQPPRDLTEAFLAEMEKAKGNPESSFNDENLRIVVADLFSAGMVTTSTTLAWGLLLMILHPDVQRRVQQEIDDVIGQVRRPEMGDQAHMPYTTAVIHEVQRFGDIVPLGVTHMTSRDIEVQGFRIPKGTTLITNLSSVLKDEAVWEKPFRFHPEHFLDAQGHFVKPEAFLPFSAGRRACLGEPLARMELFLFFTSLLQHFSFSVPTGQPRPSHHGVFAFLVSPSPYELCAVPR
Procedure, shortened: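 Steps: enzyme plus luciferin substrate dispensed; test substances pinned; 15 min RT; 1x NADPH regenerating solution added, 30–45 min RT protected from light; detection reagent, 30 min RT; luminescence measured. Minus-enzyme wells as background.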

[14] = KB-3-1 P-gp reporter qHTS against the NCATS DSHEA and TCM libraries (AID 1919975); also: 0% is about no effect
Procedure, shortened: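 Parental KB-3-1 human cervical adenocarcinoma cells (500 cells/well, DMEM + 10% FBS) were treated with substances for ~72 h at 37C; viability was read by CellTiter-Glo luminescence.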

[15] = qHTS Counterscreen for compound interference against the NCATS DSHEA and TCM libraries (AID 1919978); details: firefly luciferase detection reagent interference, luminescence; also: % of control where 0% means no effect
Procedure, shortened: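 D-luciferin (1 uM final) or 100 mM potassium phosphate buffer alone was preincubated 15 min at RT with compounds (19.5 nM to 39.8 uM final). Luciferin detection reagent was then added and luminescence read after 30 min at RT.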

[16] = Dual reporter qHTS for agonist of Pregnane X Receptor (hPXR) against the NCATS DSHEA and TCM libraries: Fluorescence readout (AID 1920058); also: 0% is about no effect
Procedure, shortened: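 hPXR-Luc HepG2 cells (2000/well) in phenol red-free medium with charcoal-stripped FBS attached for 5 h, then were exposed to compounds for about 24 h at 37 °C. Viability was read by CellTiter-Fluor fluorescence (Ex/Em 405/540 nm) after 1 h.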

[17] = Quantitative High-Throughput drug screen in 47 multiple myeloma cell lines against the NCATS MIPE library collection: U266_ATCC cell viability assay (AID 1919864); also: nearly all actives have a fitted effect of over 35% in size; also: potency is read from the fitted curve at half-maximal effect
Procedure, shortened: as §1

[18] = Quantitative High-Throughput drug screen in 47 multiple myeloma cell lines against the NCATS MIPE library collection: UTMC2_PLB cell viability assay (AID 1919868); details: CellTiter-Glo ATP luminescence, 48 h; viability (% of DMSO control): at 45.8 µM (top of the series); also: nearly all actives have a fitted effect of over 55% in size; also: potency is read from the fitted curve at half-maximal effect
Procedure, shortened: as §1

CC=C(C)C(=O)O[C@H]1C(C)=C[C@]23C(=O)[C@@H](C=C(CO)[C@@H](O)[C@]12O)[C@H]1[C@@H](C[C@H]3C)C1(C)C
active: Potency [1] 4.18 µM | Potency [2] 0.0059 µM | Potency [3] 3.72 µM | Potency [4] 26.4 µM

O=c1c(-c2ccc(O)cc2)coc2cc(O[C@@H]3O[C@H](CO)[C@H](O)[C@H](O)[C@H]3O)ccc12
inactive: Potency [1] | viability [2] 171% | Potency [3] | Potency [5] | Potency [6] | Potency [7] | Potency [8] | Potency [9] | Potency [10] | Potency [11] | outcome [12] | outcome [13] | outcome [14] | max response [15] 1.56% | outcome [16]

NC(=O)[C@@H](CCC(F)(F)F)N(Cc1ccc(-c2ncon2)cc1F)S(=O)(=O)c1ccc(Cl)cc1
active: Potency [1] 20.9 µM | Potency [2] 0.187 µM | Potency [17] 10.5 µM | Potency [11] 20.9 µM
inactive: Potency [9]

CCNc1cc(NC2CCC(O)CC2)nc(Nc2ccc3c(ccn3Cc3ccccc3)c2)n1 (stereo not given)
active: Potency [1] 29.6 µM | Potency [2] 18.7 µM | Potency [3] 20.9 µM | Potency [4] 23.5 µM | Potency [18] 37.2 µM | Potency [6] 23.5 µM | Potency [7] 20.9 µM | Potency [10] 20.9 µM

COc1ccc(-c2oc3c(CC=C(C)C)c(OC4O[C@H](CO)[C@@H](O)[C@H](O)[C@@H]4O)cc(O)c3c(=O)c2OC2O[C@@H](C)[C@H](O)[C@@H](O)[C@@H]2O)cc1 (stereo not given in full)
active: Potency [1] 26.4 µM | Potency [2] 20.9 µM | Potency [3] 23.5 µM | Potency [4] 16.6 µM | Potency [6] 23.5 µM | Potency [7] 16.6 µM | Potency [8] 20.9 µM | Potency [9] 23.5 µM | Potency [10] 23.5 µM | Potency [11] 16.6 µM

CC(C)C(=O)Nc1ncc(-c2cc(C(F)F)nn2-c2c(Cl)cccc2Cl)s1
active: Potency [1] 20.9 µM | Potency [2] 16.6 µM | Potency [5] 10.5 µM | Potency [4] 18.7 µM | Potency [18] 20.9 µM | Potency [6] 23.5 µM | Potency [10] 11.8 µM | Potency [11] 11.8 µM

N#C[C@H]1C[C@H]2C[C@@H]2N1C(=O)[C@@H](N)C12CC3CC(CC(O)(C3)C1)C2
inactive: Potency [1] | viability [2] 119% | Potency [17] | Potency [5] | Potency [8] | Potency [9]
active: Potency [6] 0.0026 µM

CN1[C@@H]2CCC[C@@H]1CC(NC(=O)c1nn(C)c3ccccc13)C2 (stereo not given in full)
inactive: Potency [1] | viability [2] 111% | Potency [3] | Potency [5] | Potency [6] | Potency [7] | Potency [8] | Potency [9] | Potency [10] | Potency [11]

CCC(=O)O[C@]1(C(=O)CO)CC[C@H]2[C@@H]3CCC4=CC(=O)CC[C@]4(C)[C@@H]3CC[C@@]21C
inactive: Potency [1] | viability [2] 108% | Potency [17] | Potency [18] | Potency [6] | Potency [8] | Potency [11]
active: Potency [4] 10.5 µM | Potency [10] 0.209 µM

COc1ccc2c3c1OC1C[C@@H](O)C=C[C@@]31CCN(C)C2 (stereo not given in full)
inactive: Potency [1] | viability [2] 103% | Potency [8] | Potency [9] | Potency [10]
active: Potency [17] 4.18 µM | Potency [5] 5.9 µM

NC1=N[C@@]2(c3cc(NC(=O)c4ccc(F)cn4)ccc3F)COC[C@@H]2CS1
active: Potency [1] 16.6 µM | Potency [3] 3.72 µM | Potency [4] 13.2 µM | Potency [6] 23.5 µM | Potency [7] 11.8 µM | Potency [10] 23.5 µM | Potency [11] 18.7 µM
inactive: viability [2] 111% | Potency [8]

O=C(NCc1ccncc1)C12C[C@H]3C[C@@H](C1)CC(c1ccc(Cl)cc1)(C3)C2
active: Potency [1] 18.7 µM | Potency [2] 23.5 µM | Potency [17] 16.6 µM | Potency [3] 4.69 µM | Potency [8] 29.6 µM | Potency [10] 14.8 µM | Potency [11] 18.7 µM

CCn1c(C(=O)N(C2CC2)C2CC2)cc2c3c(ncn3C)c(Nc3cc(C)n(C)n3)nc21
inactive: viability [2] 128% | Potency [11]
active: Potency [1] 20.9 µM | Potency [3] 13.2 µM | Potency [4] 29.6 µM | Potency [6] 16.6 µM

C[C@H]1[C@H](NC(=O)C(=NOC(C)(C)C(=O)O)c2csc(N)n2)C(=O)N1S(=O)(=O)O
active: Potency [17] 14.8 µM
inactive: Potency [1] | viability [2] 114% | Potency [18] | Potency [6] | Potency [7] | Potency [9] | Potency [10] | Potency [11]

C=C1C(=O)OC2C=C(C)CCC=C(C)CCC12 (stereo not given)
inactive: Potency [18]
active: Potency [1] 18.7 µM | Potency [2] 29.6 µM | Potency [17] 20.9 µM | Potency [5] 16.6 µM | Potency [4] 8.33 µM | Potency [6] 16.6 µM | Potency [7] 18.7 µM | Potency [9] 20.9 µM | Potency [10] 20.9 µM | Potency [11] 18.7 µM
